Results as given in PubChem BioAssay AID493025 (Johns Hopkins Ion Channel Center, 2011).
In all, about 1,000 compounds went through this assay and about 570 (57%) were called active. No rule for the calls is given here. So high a share suggests a set chosen from earlier hits. The entries come from a sample that favours actives as a whole.

The molecules below were run against Potassium voltage-gated channel subfamily KQT member 2 (Rattus norvegicus) (UniProt O88943) (assay: rat KCNQ2 potassium channel inhibitors, confirmation, cell-based, thallium flux (AID 493025;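 also: 0% = vehicle wells and values are ratio percent relative to vehicle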)). Details: KCNQ2-expressing cells, at 10 µM, active compounds read low.
Potassium voltage-gated channel subfamily KQT member 2 (Rattus norvegicus), sequence (O88943 whole entry, looked up): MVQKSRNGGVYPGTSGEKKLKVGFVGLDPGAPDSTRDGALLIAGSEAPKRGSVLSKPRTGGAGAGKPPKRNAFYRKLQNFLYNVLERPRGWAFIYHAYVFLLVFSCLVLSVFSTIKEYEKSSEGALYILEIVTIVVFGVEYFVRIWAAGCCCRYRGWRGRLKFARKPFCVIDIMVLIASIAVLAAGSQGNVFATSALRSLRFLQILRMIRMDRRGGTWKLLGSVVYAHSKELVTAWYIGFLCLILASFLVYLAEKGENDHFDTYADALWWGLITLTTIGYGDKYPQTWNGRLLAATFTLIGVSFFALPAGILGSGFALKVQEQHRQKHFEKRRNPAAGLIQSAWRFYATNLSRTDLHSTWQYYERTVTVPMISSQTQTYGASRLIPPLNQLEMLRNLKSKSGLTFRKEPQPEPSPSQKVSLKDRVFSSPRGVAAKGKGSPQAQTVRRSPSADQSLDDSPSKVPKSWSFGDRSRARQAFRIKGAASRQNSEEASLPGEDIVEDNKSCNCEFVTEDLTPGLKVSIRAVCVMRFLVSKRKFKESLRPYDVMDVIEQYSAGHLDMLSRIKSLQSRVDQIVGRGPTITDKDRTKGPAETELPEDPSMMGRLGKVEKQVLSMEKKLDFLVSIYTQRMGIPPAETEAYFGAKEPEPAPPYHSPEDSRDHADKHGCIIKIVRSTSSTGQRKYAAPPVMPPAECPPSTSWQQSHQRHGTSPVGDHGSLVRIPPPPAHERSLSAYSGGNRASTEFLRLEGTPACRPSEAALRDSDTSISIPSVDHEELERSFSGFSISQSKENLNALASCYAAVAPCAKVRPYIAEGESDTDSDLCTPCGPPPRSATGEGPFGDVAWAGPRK
In the case of `CN(C)CC1Oc2ccccc2OC1(O)c1ccccc1` (configuration not stated), the activity change, negative = inhibition is reported as -32% (active). With `O=C(NC(c1ccc(Cl)cc1)P(=O)(Oc1ccccc1)Oc1ccccc1)OCc1ccccc1` (configuration not stated) the activity change, negative = inhibition was -23% (active).
